Source: PubChem BioAssay (NCATS)
Several values for one entry are separate records, joined by “and”; a condition that tells them apart may be missing. Identical values can stand only once. Results filed as inconclusive are left out. Where a call stands in place of a potency, no number is given. Activity calls are given as the source filed them. The call rests on the fitted dose curve; in most records, active means well fitted inhibition curve with a large enough effect; inconclusive means small, poorly fitted or top-dose-only effect; inactive means no such curve, though single readings can be large or run the other way.

Test: Primary qHTS for inhibitors of nuclear receptor binding SET domain protein 2 (NSD2) in an RCH-ACV wild type WT cells (2C) (AID 1645877); further: nearly all actives have a fitted effect of over 70% in size
Details: RCH-ACV (leukaemia line) NSD2 WT (2C) viability, CellTiter-Glo, 72 h; series mostly up to 44.9 µM
From the text: Assay Provider: Jonathan D. Licht, MD
University of Florida College of Medicine, Gainesville, FL
Mutations in epigenetic regulators are common in relapsed pediatric acute lymphoblastic leukemia (ALL). Here, we uncovered the mechanism underlying the relapse of ALL driven by an activating mutation of the NSD2 histone methyltransferase (p.E1099K). […] Correction of this mutation restored glucocorticoid sensitivity. The transcriptional response to glucocorticoids was blocked in NSD2 mutant cells due to depressed glucocorticoid receptor (GR) levels and the failure of glucocorticoids to autoactivate GR expression. […] Pre-treatment of NSD2 p.E1099K cell lines and PDX samples with PRC2 inhibitors reversed glucocorticoid resistance in vitro and in vivo.
High-throughput drug screening of isogenic RCH-ACV cell lines was performed at the National Center for Advancing Translational Science (NCATS), National Institutes of Health as previously described (1). Briefly, isogenic RCH-ACV NSD2 p.E1099K mutant (9B) and WT cells (2C) were plated at 500 cells/well in a 1536-well plate with a 72-hour incubation with compounds prior to addition of CellTiter-Glo to assess cell viability. NCATS libraries screened include: NPC, MIPE 5.0, Kinase and NPACT. To determine compound activity in the qHTS assay, the concentration-response data for each sample was plotted and modeled by a four-parameter logistic fit yielding IC50 and efficacy (maximal response) values. The area under the curve (AUC) of the dose-response curve ensures both efficacy (magnitude of cell killing) and potency (concentration that elicits cell killing) are accounted for in the analysis of activity.
1. Tobie D Lee, Olivia W Lee, Kyle R Brimacombe, Lu Chen, Rajarshi Guha, Sabrina Lusvarghi, Bethilehem G Tebase, Carleen Klumpp-Thomas, Robert W Robey, Suresh V Ambudkar, Min Shen, Michael M Gottesman, Matthew D Hall. A High-Throughput Screen of a Library of Therapeutics Identifies Cytotoxic Substrates of P-glycoprotein. Mol Pharmacol. 2019, Nov;96(5):629-640.
For `COc1cc(C)c(/C=C/C(C)=C/C=C/C(C)=C/C(=O)O)c(C)c1C`, the Potency was 18.6 µM (active). In the case of `CC(=O)NCCCS(=O)(=O)O`, the Potency is reported as “inactive”. With `CC[C@H](CC[C@@H](C)[C@H]1CC[C@H]2[C@@H]3CC=C4C[C@@H](O)CC[C@]4(C)[C@H]3CC[C@]12C)C(C)C` the Potency was “inactive”. In the case of `O=C(O)CCC(=O)c1ccc(-c2ccccc2)cc1`, the Potency is reported as “inactive”. For `CO[C@H]1C[C@@H]2CC[C@@H](C)[C@@](O)(O2)C(=O)C(=O)N2CCCC[C@H]2C(=O)O[C@H]([C@H](C)C[C@@H]2CC[C@@H](OC(=O)C(C)(CO)CO)[C@H](OC)C2)CC(=O)[C@H](C)/C=C(\C)[C@@H](O)[C@@H](OC)C(=O)[C@H](C)C[C@H](C)/C=C/C=C/C=C/1C`, the Potency was 0.574 µM (active). With `C[C@H]1O[C@@H](O[C@H]2[C@@H](O)C[C@H](O[C@H]3[C@@H](O)C[C@H](O[C@H]4CC[C@@]5(C)[C@H](CC[C@@H]6[C@@H]5C[C@@H](O)[C@]5(C)[C@@H](C7=CC(=O)OC7)CC[C@]65O)C4)O[C@@H]3C)O[C@@H]2C)C[C@H](O)[C@@H]1O` the Potency was 51.5 nM (active) and 118 nM (active). In the case of `C=C1[C@H](CO)[C@@H](O)C[C@@H]1n1cnc2c(=O)[nH]c(N)nc21`, the Potency is reported as “inactive”. With `C[C@]12CC[C@@H]3c4ccc(OC(=O)c5ccccc5)cc4CC[C@H]3[C@@H]1CC[C@@H]2O` the Potency was “inactive”. With `C=C1CC[C@H](O)CC1=C/C=C1\CCC[C@]2(C)[C@@H]([C@H](C)/C=C/[C@H](C)C(C)C)CC[C@@H]12` the Potency was 20.5 µM (active). In the case of `CC(=O)Oc1cccc2c1C(=O)c1c(OC(C)=O)cc(C(=O)O)cc1C2=O`, the Potency is reported as “inactive”. In the case of `N[C@@H](Cc1cc(I)c(Oc2ccc(O)c(I)c2)c(I)c1)C(=O)O`, the Potency is reported as “inactive”. With `CCCCC[C@H](O)/C=C/[C@H]1[C@H](O)CC(=O)[C@@H]1CCCCCCC(=O)O` the Potency was 20.9 µM (active). In the case of `Oc1ccc(/C=C/c2cc(O)cc(O)c2)cc1`, the Potency is reported as 18.8 µM (active) and 11.8 µM (active). In the case of `C=CC[N+]1([C@H]2C[C@H]3[C@@H]4CC[C@H]5C[C@H](O)[C@@H](N6CCOCC6)C[C@]5(C)[C@H]4CC[C@]3(C)[C@H]2OC(C)=O)CCCC1`, the Potency is reported as “inactive”. In the case of `CCC[C@@H]1C[C@@H](C(=O)N[C@@H]([C@H]2O[C@H](SC)[C@H](O)[C@@H](O)[C@H]2O)[C@H](C)Cl)N(C)C1`, the Potency is reported as “inactive”. For `CN(C)CCCSc1ccccc1NC(=O)/C=C/c1ccccc1`, the Potency was “inactive”. With `CC(C)Cc1ccc([C@@H](C)C(=O)NS(C)(=O)=O)cc1` the Potency was “inactive”. With `NC[C@H]1O[C@H](O[C@H]2[C@H](O)[C@@H](O[C@H]3O[C@H](CO)[C@@H](O)[C@H](N)[C@H]3O)[C@H](N)C[C@@H]2N)[C@H](N)C[C@@H]1O` the Potency was “inactive”. For `CC(=O)Nc1ccc(NC(=S)NC(=O)c2ccc(C(C)(C)C)cc2)cc1`, the Potency was 3.25 µM (active). With `CC[C@H]1OC(=O)[C@H](C)[C@@H](O[C@H]2C[C@@](C)(OC)[C@@H](O)[C@H](C)O2)[C@H](C)[C@@H](O[C@@H]2O[C@H](C)C[C@H](N(C)C)[C@H]2O)[C@](C)(O)C[C@@H](C)CN(C)[C@H](C)[C@@H](O)[C@]1(C)O` the Potency was “inactive”. For `CC(C)(C)c1ccc(CN2CCN(C(c3ccccc3)c3ccc(Cl)cc3)CC2)cc1` (configuration not stated), the Potency was “inactive”. With `COc1ccc([C@@H]2CC(=O)c3c(O)cc(O[C@@H]4O[C@H](CO[C@@H]5O[C@@H](C)[C@H](O)[C@@H](O)[C@H]5O)[C@@H](O)[C@H](O)[C@H]4O)cc3O2)cc1O` the Potency was “inactive”.
